The values below come from PubChem BioAssay AID1347423 (Functional Genomics Laboratory (NCATS/FGL), 2020).

About 210 (0.4%) of roughly 52,000 sequences were called active.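 How the source made its calls: active means gene whose silencing raises cell survival under the drug, median off-target-corrected z-score across its silencing RNAs 2 or more; inactive means the rest.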 This excerpt belongs to a sample that is enriched for actives.

This test can be described thus: Resistance to Poly (ADP-Ribose) Polymerase inhibitor: Gene Identification via Genome-wide siRNA Screen. To be noted: mouse BRCA2 R2336H ES cells, olaparib, CellTiter-Glo viability; stronger effect = higher value. The essentials:
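Genome-wide siRNA screen (3 siRNAs/gene, 20 nM) in mouse ES cells carrying hypomorphic BRCA2 R2336H; olaparib 500 nM added 48 h post-transfection, CellTiter-Glo viability 72 h later. Normalized to plate-median negative control; MAD z-scores, gene median, seed-adjusted.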
On to GACAGGAAGUUGAUGAAUUTT against Raet1a, for which the z-score is -0.444 (inactive).
As to GGGCUAUAACCCUGAAGAUTT against Rarg, the z-score was 1.67 (active).
As for GGACUGCUAUGGGUCUUCATT against Clk3, the z-score is -1.64 (inactive).
To GGACAAAGGUGUCAACUCCTT against Crmp1 belongs -0.491 (inactive); to GGCCCACCUAUUUCAUCUCTT against Actl7b, 0.808 (inactive).
To “AUGUGAUAGUGCCCAGCCUTT against Olfr884” belongs 1.48 (inactive); to GGGCGACACAAGGUUUUUGTT against Kif3a, 1.13 (active).
For GCCGACGUAGUGACAUUCUTT against Crybb3, the z-score is -1.17 (inactive).
For the sequence “GGAGAUGAAGAGGUUGGUUTT against Olig3”, the z-score is -0.366 (inactive).
For GCCUCUGAGUUGCAUGAGUTT against Ppp2r5b, the z-score was 2.37 (active).
On to “GGCCAUCGAACUCAAUCUCTT against 2810002D13Rik”, for which the z-score was 0.717 (inactive).
Regarding “GCUGUAUUGAAGGUCCCUUTT against Olfr744”, the z-score was -2.34 (inactive).
In the case of “GGGAAAUGUGUGUUAUCUGTT against Rnf126”, the z-score is 1.17 (inactive).
For GGAGGUGUUGAACAAGUGCTT against 1700008P20Rik the value was -1.32 (inactive); for “GGACCACCUAAGUUUAAGCTT against Pde6g”, 2.55 (active).
Consider GCUGAGGGUUGAUUAGUGGTT against H2-Bl, for which the z-score is -1.2 (inactive).
“GGUGAAACUGAAUAAAAUCTT against 4931406C07Rik”: the z-score was 1.09 (inactive).
To GCGACAACGAUUUUGAAAUTT against Rsu1 belongs 0.756 (inactive); to GGCAUUCAAAAGGUAAAAUTT against Grid2, 2.35 (active); to “GGCUCUCUUAGUUGUAUCATT against Mrpl35”, -1.03 (inactive).
For the sequence GGGAGAAGAAGAUACACCATT against Usp47, the z-score was 2.16 (active).
For GGAAAACAGCUUUGAUUGGTT against E130009J12Rik, the z-score was 1.42 (inactive).
On to GGGCACAACUUCAACAGCUTT against Cklfsf8, for which the z-score is 1.53 (inactive).
For “GGAUGCUCUCUUAAAUGGATT against AI595338” the value was -0.0806 (inactive).
Consider GGAAAUGUGACCACAAAGATT against Tas2r120, for which the z-score was -0.347 (inactive).
To GGUUGCACUUUUUCAUAGUTT against Bcl2l2 belongs 2.83 (active); to “GAGCCUUCUAAGUCUGCACTT against Hist1h2bb”, 0.996 (inactive); to CGAACCUACAGAGCUCAUGTT against Rpl17, -2.32 (inactive).
As for CCUUCGAACUCGAAAAAUUTT against Olfr722, the z-score was 0.346 (inactive).
To “CCUUUCAGGCCAAUUGGCATT against Ube2l6” belongs 0.111 (inactive); to GGUGGUGUUUCAUAAGAUGTT against Rragc, 0.792 (inactive); to GGAAAUGCCUUCAGAAAUUTT against Slc9a3r1, 0.863 (inactive).
For “GGAUCUCUGUUUCUCAAAATT against Slc19a3” the value was 0.771 (inactive); for CCUUGUACACGGAUUGAAUTT against Itga6, 2.44 (active).
GCCUCAAAACUUCUUGUUCTT against Mxd3: the z-score was 0.892 (inactive).
For “GGGCUAUGUGCUCUUUUGUTT against Edg6” the value was 0.487 (inactive).
Consider GGACUUUGAAGAGGACAAUTT against Dhx38, for which the z-score was -2.18 (inactive).
In the case of GGAUACAUUAAUUGUUUGGTT against AW011752, the z-score was 0.68 (inactive).
For the sequence “CGUAGCAAUCUUGGUUGCUTT against Hoxa3”, the z-score was 0.734 (inactive).
To CCCGCUCAAGAUCCUGUUUTT against 2310011J03Rik belongs -1.85 (inactive).
For the sequence “GGAAUACUUAUAGCUGACUTT against Rdhe2”, the z-score is 0.32 (inactive).
For the sequence “GCAUGCGCGCUACACUCUATT against Adamts5”, the z-score is 0.75 (active).
Regarding GAACCUUUUCCGUUUCGAGTT against Cebpb, the z-score is 0.245 (inactive).
To “UUGUCCUGGUCUCCUAUGCTT against Olfr141” belongs -1.98 (inactive).
For GGUGAAAGUGAGAAGGAAGTT against 6720460F02Rik, the z-score is -0.247 (inactive).
To GAGAAUCCAGAACUCCAAUTT against Olfr952 belongs -0.963 (inactive).
For the sequence “GGUAACUGAGAAAACCAGATT against Adam29”, the z-score is 1.12 (active).
For GGAGAGAACUGGAAGAGAGTT against 0610040D20Rik the value was -2.18 (inactive); for GGCUUUGAUUGAACAUGAGTT against Lypla2, 0.783 (inactive).
To GCAACUAGCCUGUUCUAUCTT against AI325941 belongs 1.68 (inactive).
For GGUCGGAAGAAUCUAAAGGTT against Dmp1 the value was 0.0661 (inactive); for GCUUACCUUGACCAACCUCTT against Chrng, 1.84 (active); for GGAAAAUGUUUUACCAAUGTT against 4930470D19Rik, 0.0823 (inactive).
For GGUCGGUGUUUUAUCUGCUTT against BC019537, the z-score was -1.19 (inactive).
As to “GACGGUGGGACUCACUGUUTT against Ors6”, the z-score was -0.403 (inactive).
For CCAUGUCCAAUGAGGACUUTT against Htr1b the value was 1.74 (active); for CCUAAAACUCACCAUAGAGTT against Nfatc3, -0.0858 (inactive); for GCUACAAUAUGACAAGUGUTT against Adamts5, 2.82 (active).
To GAAUCUAAAGAUGAACACCTT against 0610009B22Rik belongs -0.48 (inactive); to “GCUUAAAACAGACCAUUUUTT against 1700013G20Rik”, 0.824 (inactive); to GGUCGACUUAAGAUAAUAATT against Itgb6, 1.94 (active).
As for GCUGCAUCCGUAGAUGUUGTT against Fthfd, the z-score was -0.992 (inactive).
To GCACCUUAAAAAUGAAGAUTT against D12Ertd551e belongs -0.616 (inactive); to “GCUCUCAUUAGCAUUAUCGTT against Gria1”, -0.366 (active); to CCUCCGUUUGAUGACUCAATT against Tcte3, 0.671 (inactive).
On to CCACGUGUUUGCAUUCAAATT against Gdd1, for which the z-score is 0.222 (inactive).
